PubChem BioAssay AID624351 (Southern Research Specialized Biocontainment Screening …, 2012)
Screen size: about 2,400 compounds; about 1,400 (58%) were called active.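 The calls were made as follows: active = inhibition of 30% or more at any tested dose; inconclusive = primary hits over the limit that were never retested; inactive = the rest.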 So high a share suggests a set chosen from earlier hits. This is one part of the list.

test: coupled detection enzyme interference, dose response, artefact control for MgcRacGAP inhibitor project, biochemical, coupled enzyme counter-screen (AID 624351); conditions: ADP Hunter coupled enzyme counter-screen, fluorescence, no MgcRacGAP; series mostly up to 80 µM;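 also: signal is the ADP detection kit reading of free GDP without any GAP enzyme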

SMILES	IC50
CCn1c(SCC(=O)Nc2ccc(N(C)C)cc2)nnc1-c1cccc(C)c1	70.3 µM (active)
COc1cc(/C=N/NC(=O)CNc2n[nH]c(=O)[nH]c2=O)ccc1O	39.7 µM (active)
Cc1nc2ccccc2n2c(O)c(CC(=O)O)cc12	33 µM (active)
Nc1nc(Sc2ccc([N+](=O)[O-])c3nonc23)c2[nH]cnc2n1	inactive
CCCC1=NN2C(=N)/C(=C\c3ccc(SCc4ccco4)o3)C(=O)N=C2S1	inactive
CC(C)(C)N(Cc1ccc2c(c1)OCO2)C(=O)/C=C\S(=O)c1ccccc1 (stereo not given)	inactive
COc1ccc(NC(=O)Nc2ccc(N(C)C)cc2)cc1	21.9 µM (active)
O=C(c1ccccc1)N1CCN(C2CCCCC2)CC1	inactive
CCN1/C(=C/c2ccc3cc(C)ccc3[n+]2CC)Sc2cc(C)ccc21	inactive
CCOC(=O)C1Nc2ccc(C(=O)O)cc2C2C=CCC12 (stereo not given)	inactive
COc1ccc(NC2CCCN(C(=O)c3ccc(C(C)=O)s3)C2)cc1 (stereo not given)	80.4 µM (active)
Nc1ccc(Nc2nc(-c3ccncc3)cs2)cc1	9.43 µM (active)
O=C(Oc1ccc2c(c1)OCO2)c1ccc(Br)c(S(=O)(=O)N2CCOCC2)c1	inactive
O=C(Nc1ccc(O)cc1)c1cccc(Oc2ccc([N+](=O)[O-])cc2)c1	48.2 µM (active)
CCCCCC(=O)Nc1cc(S(=O)(=O)O)cc2cc(S(=O)(=O)O)cc(O)c12	inactive
CCOC(=O)c1c(NC(=O)CN(C)C2CCN(C)CC2)sc(C(=O)Nc2ccccc2)c1C	inactive
CCOc1ccc(CN2CCN(S(=O)(=O)c3ccc(NC(C)=O)cc3)CC2)cc1	inactive
Cc1nc(Nc2ccc(O)cc2)c2c3c(sc2n1)CCCC3	27.9 µM (active)
CC1(C)CC(NC(=O)N2c3ccccc3Sc3ccccc32)CC(C)(C)N1	inactive
COc1cc(/C(C)=N/NC(=O)C(O)(c2ccccc2)c2ccccc2)ccc1O	79.7 µM (active)
Cc1cnc(NC(=O)CN2CCN(c3ccccc3F)CC2)s1	inactive
Oc1ccc(-c2cn3c(n2)SCC3)cc1	19.5 µM (active)
C/C(=N\Nc1nc2ccccc2[nH]1)c1cccs1	28.4 µM (active)
COc1ccc(-c2cn[nH]c2-c2ccc(O)cc2O)cc1OC	57.6 µM (active)

SMILES	IC50
CN(CC(=O)NCc1ccccc1)Cc1cccc(F)c1	inactive
Cc1nnc(N=c2ssnc2Cl)o1	inactive
Cc1cccc2c(N)c3c(nc12)N(C)CC3	inactive
COc1ccc(N2CCN(C(CNS(=O)(=O)c3ccc4c(c3)OCCO4)c3ccco3)CC2)cc1 (stereo not given)	inactive
CCS(=O)(=O)c1cc([N+](=O)[O-])c(Sc2ccccc2N)s1	inactive
CN(C1CCCCC1)S(=O)(=O)c1cccc2nsnc12	inactive
COc1ccccc1CNCC(=O)Nc1ccc(N(C)C)cc1	63.3 µM (active)
COc1ccc(/C=N/Nc2cc(C)nc3ccc(OC)cc23)c(OC)c1	inactive
COc1cc(-c2nc3ccccc3s2)ccc1O	18.2 µM (active)
COc1ccc(O/C(=N\S(=O)(=O)c2ccccc2)c2ccccc2)cc1	46.1 µM (active)
CC(=O)Nc1ccc(OC(=O)c2ccc(Br)c([N+](=O)[O-])c2)cc1	inactive
Cc1sc2ncnc(N(C)CCc3ccccn3)c2c1C	inactive
CCCN(CCC)CCCNC(=S)Nc1ccc2nc(N3CCCC3)cc(C)c2c1	inactive
O=C(N/N=C/c1ccc(O)cc1)Nc1cccc2nsnc12	61.4 µM (active)
O=C(O)c1ccc(N/N=C/c2c[nH]c3ccccc23)cc1	47.5 µM (active)
CC(C)[C@H](N[C@@H](C)c1ccccc1)c1c(O)ccc2ccccc12	17.4 µM (active)
CC(C)C1N=C2c3ccccc3N=C(SCC(=O)c3ccc(O)c(O)c3)N2C1=O (stereo not given)	34.7 µM (active)
Oc1ccc(NCc2ccc(OCc3ccccc3)cc2)cc1	inactive
CCOC(=O)Nc1ccc2c(c1)Nc1ccccc1S2	40.6 µM (active)
Oc1cccc(Nc2ccccc2)c1	59.1 µM (active)
CC(C)N=c1scc(-c2ccco2)n1/N=C/c1ccc(O)c(O)c1	63.8 µM (active)
O=[N+]([O-])c1cnc(Sc2ccncn2)c([N+](=O)[O-])c1	inactive
Cc1cc(NCCCCCCCNc2cc(C)nc3cc([N+](=O)[O-])ccc23)c2ccc([N+](=O)[O-])cc2n1	inactive
Cn1c(=O)[nH]c(N)c(Br)c1=O	inactive

SMILES	IC50
COC(=O)c1ccc(NC(=S)Nc2ccc(O)cc2)cc1	68.1 µM (active)
COc1cc(/C=N/N2C(=O)c3ccccc3C2=O)ccc1O	41.6 µM (active)
Cc1cc(OCc2nc3ccccc3s2)ccc1N	63.7 µM (active)
COc1cc2c(cc1OC)C1(CCCC1)C(N)=C2C#N	57.3 µM (active)
CCOc1cc(NC(=O)c2ccccc2C(=O)O)c(OCC)cc1NC(=O)c1ccccc1F	65.3 µM (active)
O=C1CCCC(O)=C1C=Nc1ccc(O)cc1	18.6 µM (active)
O=c1oc2ccccc2cc1-c1csc(Nc2ccc(O)cc2)n1	58 µM (active)
Oc1cc(Br)ccc1C=Nc1ccc(N2CCCCC2)cc1	4.33 µM (active)
COc1cc(C=c2c3ccccc3n3c2cc(-c2ccccc2)[n+]3C)cc(OC)c1OC	inactive
Oc1ccc(-c2nccs2)cc1	31.4 µM (active)
O=C(C1=C(O)C(=O)N(c2nc3ccc(Cl)cc3s2)C1c1ccco1)c1ccco1 (stereo not given)	inactive
CCN(CC)c1ccc(NC(=O)c2ccc3c(c2)OCO3)cc1	66.8 µM (active)
COc1cc2nc(=S)n3[nH]c(CCn4nc(C)cc4C)nc3c2cc1OC	19.6 µM (active)
CN(c1ccccc1)c1ccc(/C=N/N2CCOCC2)cc1	36.8 µM (active)
Cc1ccccc1C(OCC(O)CN1CCN(CCO)CC1)c1ccccc1 (stereo not given)	inactive
N#CC1(Nc2ccc(-c3ccc(NC4(C#N)CCCC4)cc3)cc2)CCCC1	11.6 µM (active)
CN=c1scc(C)n1/N=C/c1ccc(O)cc1	19.3 µM (active)
CC(C)(C)c1cc(Cl)ccc1OCCOCCN1CCCC1	inactive
CC(=O)N(C1=C(Cl)C(=O)c2ccccc2C1=O)c1ccc(C(=O)O)cc1	inactive
COc1ccc(C2NC(=O)C(C#N)=C(S)N2c2cccc(C)c2)cc1OC (stereo not given)	inactive
C/C(=C\C(=O)c1ccccc1)Nc1ccc(O)cc1	19.2 µM (active)
CCOc1cc(CN2CCN(C(=O)CC(C)C)CC2)ccc1OC	inactive
